Test results taken from PubChem BioAssay (Tox21).
Records with an inconclusive call do not appear. Values without a mark were called inactive. Calls of active or inactive are those of the source. The call rests on the fitted dose curve; in most records, active means well fitted cell-killing curve with a large enough effect in the repeat runs; inconclusive means weak or mixed curves, or effect the other way; inactive means no such curve, though single readings can be large or run the other way.

Experiment: Caspase-3/7 induction in CHO-K1 cells by small molecules, qHTS cell viability counter screen (AID 1346979); further: nearly all actives have a fitted effect of over 35% in size
Conditions: CellTiter-Fluor fluorescence, 17 h; series mostly up to 92.4 µM; activity change, negative = cytotoxicity: at the top concentration
Excerpt: National Center for Advancing Translational Sciences [NCATS]
NIH Chemical Genomics Center [NCGC]
U.S. Environmental Protection Agency [EPA]
National Institutes of Environmental Health Sciences [NIEHS]
National Toxicology Program [NTP]
U.S. Food and Drug Administration [FDA]
Apoptosis is a process of programmed cell death and plays a central role in the development of multicellular organisms. It is a highly regulated process and induces cell death by activating caspases, which are the members of cysteine aspartic acid-specific protease (caspase) family. Caspases involved in apoptosis are classified by their mechanism of action as initiator caspases (caspase-2, -8, -9 and -10) and executioner caspases (caspase-3, -6, and -7). Inhibition of apoptosis results in number of cancers, autoimmune diseases, inflammatory diseases and viral infection. To identify small molecule compounds that induce apoptosis, a homogeneous, luminescent Caspase-Glo 3/7 assay was used. Wild type CHO-K1 cells were used to screen Tox21 libraries for identifying caspase-3/7 activity inducers. Also cytotoxicity of the compounds was tested in parallel by measuring the cell viability using CellTiter-Fluor assay system in the same wells.
Tox21 Assay Protocol Summary:
CHO-K1 cells were dispensed at 1,500 per well in 5uL of culture medium into white solid bottom 1536-well plates (Corning Life Sciences, Corning, NY) using a Multidrop Combi (Thermo Scientific, Waltham, MA) dispenser. The assay plates were incubated at 37 C and 5% CO2 for 5hr, and then 23nL of compounds dissolved in DMSO and positive control were transferred using a Pintool station (Wako, San Diego, CA). The assay plates were incubated at 37C and 5% CO2 for 17hr. For cytotoxicity read, after 16hr incubation at 37C, 1uL CellTiter-Fluor reagent (Promega Corporation, Madison, WI) was added to each well of the assay plates using Flying Reagent Dispenser (FRD, Aurora Discovery, San Diego, CA). After 1hr incubation at 37C and 5% CO2, the fluorescence signal was quantified using a ViewLux plate reader (PerkinElmer, Shelton, CT).
On the % scale 0 is the no-effect control and ±100 the full control effect; potency means the concentration at half of the fitted maximal effect.

Compared with `CC(=O)OC(C)(C)Cc1ccccc1`, `Cc1ccccc1OCC1CO1` (stereo not given) is lower in “activity change, negative = cytotoxicity” value: 8.72% for the first, -1.72% for the second.

First: C=C(C)C(=O)OC1CC(C)CC(C)(C)C1 (stereo not given)
Second: CC1CCC(C(C)(C)S)C(=O)C1 (stereo not given)
The “activity change, negative = cytotoxicity” value of the first is higher: 4.89% for the first, 1.63% for the second.

Going from `SCCSCCS` to `CN(C)CCOCCN(C)CCO`, the “activity change, negative = cytotoxicity” value falls from 13% to 10.2%.

First: CO[Si](CCCCl)(OC)OC
Second: CCCCCCCC[Si](OCC)(OCC)OCC
The “activity change, negative = cytotoxicity” value of the first is higher: 10.8% for the first, 3.73% for the second.

Going from `CC(Cl)COP(=O)(OCC(C)Cl)OCC(C)Cl` (stereo not given) to `CCCCC(CC)C(=O)OC(C)C` (stereo not given), the “activity change, negative = cytotoxicity” value rises from 0.961% to 6.96%.

Going from `CC1=CC[C@H](CC=O)C1(C)C` to `CC1(N)CCC(C(C)(C)N)CC1` (stereo not given), the “activity change, negative = cytotoxicity” value falls from 4.14% to -0.0421%.

First: CCCCCC(=O)OCC
Second: CCCCC(=O)N(C)C
The “activity change, negative = cytotoxicity” value of the first is higher: 8.42% for the first, -6.32% for the second.

Compared with `COc1cccc2sc(N)nc12`, `Cc1cccc(C(=O)O)c1[N+](=O)[O-]` is higher in “activity change, negative = cytotoxicity” value: -0.0251% for the first, 0.485% for the second.

First: CCCCCCCCCCCCC
Second: CCCCOC(=O)C(=O)OCCCC
The “activity change, negative = cytotoxicity” value of the first is lower: -0.498% for the first, 5.03% for the second.

Compared with `O=C1OC(=O)c2ccccc21`, `CCN(CCO)c1cccc(C)c1` is lower in “activity change, negative = cytotoxicity” value: 10.5% for the first, 9.41% for the second.

Going from `Nc1ccnc(=O)[nH]1` to `C=CCOc1c(Br)cc(Br)cc1Br`, the “activity change, negative = cytotoxicity” value falls from 7.7% to -1.21%.

Going from `C=CC(C)(O)CC/C=C(\C)CC` (stereo not given) to `C=C[C@@H](C)CCC=C(C)C`, the “activity change, negative = cytotoxicity” value falls from 9.55% to 0.714%.

In the case of `CCCO`, the “activity change, negative = cytotoxicity” value is reported as 1.98%.

First: CCC1Nc2cc(Cl)c(S(N)(=O)=O)cc2S(=O)(=O)N1 (stereo not given)
Second: NS(=O)(=O)c1cc2c(cc1Cl)NC(CC1CCCC1)NS2(=O)=O (stereo not given)
The “activity change, negative = cytotoxicity” value of the first is lower: 0.121% [at 42.5 µM] for the first, 8.29% [at 42.5 µM] for the second.

Compared with `Cc1oc(=O)oc1CN1CCN(c2cc3c(cc2F)c(=O)c(C(=O)O)c2n3C(C)S2)CC1` (stereo not given), `Cn1c(=O)c2c(ncn2CC2OCCO2)n(C)c1=O` is higher in “activity change, negative = cytotoxicity” value: -1.74% [at 42.5 µM] for the first, 8.46% [at 42.5 µM] for the second.

Going from `CCS(=O)(=O)CCn1c([N+](=O)[O-])cnc1C` to `Cc1ccc(C(=O)C(=O)O)cc1C`, the “activity change, negative = cytotoxicity” value falls from 2.74% [at 42.5 µM] to -0.246% [at 42.5 µM].

Compared with `C[C@@H]1C[C@H]2[C@@H]3C[C@H](F)C4=CC(=O)C=C[C@]4(C)[C@@]3(F)[C@@H](O)C[C@]2(C)[C@@]1(O)C(=O)CO`, `O=C(O)CCNC(=O)c1ccccc1` is lower in “activity change, negative = cytotoxicity” value: 6.98% [at 42.5 µM] for the first, 0.101% [at 42.5 µM] for the second.

First: Cc1c(C(C)C)c(=O)n(-c2ccccc2)n1C
Second: CNCc1ccccc1
The “activity change, negative = cytotoxicity” value of the first is higher: -2.49% [at 42.5 µM] for the first, -2.86% [at 42.5 µM] for the second.

First: C=CCOc1cc(Cl)ccc1C(=O)NCCN(CC)CC
Second: CCCCCN(CCCOC)C(=O)C(CCC(=O)O)NC(=O)c1ccc(Cl)c(Cl)c1 (stereo not given)
The “activity change, negative = cytotoxicity” value of the first is lower: 2.41% [at 42.5 µM] for the first, 8.87% [at 42.5 µM] for the second.

First: CCCCCCCCCCCCCCCC(=O)NCCO
Second: O=C(Oc1ccccc1C(=O)O)c1ccccc1O
The “activity change, negative = cytotoxicity” value of the first is higher: 1.36% [at 42.5 µM] for the first, -2.69% [at 42.5 µM] for the second.

With `Cc1cc(O)c2c(c1)C(=O)c1cccc(O)c1C2=O` the Potency was 29.9 µM (active).
